The text below walks through data of PubChem BioAssay.

Calls of active or inactive are those of the source. Unless noted, no rule for the calls is given here.

The nature of experiment [1]: HepG2 liver cancer cell viability effects, profiling panel, resazurin fluorescence, 24 h, PK04 Diversity Set (AID 1172). Also: test concentration not given here. The conditions noted are these: higher = more signal.
Experiment [2] can be described thus: basal S. cerevisiae growth modulation, no modifier, primary screen, OD600, strain BY4716, 24 h, basal condition (AID 1173). To be noted: OD600, 24 h, higher = more signal, called active from +8 up or from −8 down.
Experiment [3] is described as follows: MM1S myeloma cell viability, profiling panel, resazurin fluorescence, basal, 24 h, PK04 Diversity Set (AID 1174).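 Also: MM1S multiple myeloma cell line; test concentration not given here.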 The conditions noted are these: higher = more signal, called active from +8 up or from −8 down.
For experiment [4], the target named is Dihydroorotate dehydrogenase (quinone), mitochondrial (Plasmodium falciparum (isolate 3D7)) (UniProt Q08210). Briefly: PfDHODH enzyme inhibitors, primary screen, biochemical, C-terminal His tag, absorbance 600 nm (AID 1175).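 Also: recombinant parasite enzyme with a five histidine tag at its C terminus; test concentration not given here.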 The conditions noted are these: DCIP absorbance 600 nm, higher = more signal, called active from +8 up or from −8 down.
Dihydroorotate dehydrogenase (quinone), mitochondrial (Plasmodium falciparum (isolate 3D7)), sequence (Q08210 whole entry, looked up): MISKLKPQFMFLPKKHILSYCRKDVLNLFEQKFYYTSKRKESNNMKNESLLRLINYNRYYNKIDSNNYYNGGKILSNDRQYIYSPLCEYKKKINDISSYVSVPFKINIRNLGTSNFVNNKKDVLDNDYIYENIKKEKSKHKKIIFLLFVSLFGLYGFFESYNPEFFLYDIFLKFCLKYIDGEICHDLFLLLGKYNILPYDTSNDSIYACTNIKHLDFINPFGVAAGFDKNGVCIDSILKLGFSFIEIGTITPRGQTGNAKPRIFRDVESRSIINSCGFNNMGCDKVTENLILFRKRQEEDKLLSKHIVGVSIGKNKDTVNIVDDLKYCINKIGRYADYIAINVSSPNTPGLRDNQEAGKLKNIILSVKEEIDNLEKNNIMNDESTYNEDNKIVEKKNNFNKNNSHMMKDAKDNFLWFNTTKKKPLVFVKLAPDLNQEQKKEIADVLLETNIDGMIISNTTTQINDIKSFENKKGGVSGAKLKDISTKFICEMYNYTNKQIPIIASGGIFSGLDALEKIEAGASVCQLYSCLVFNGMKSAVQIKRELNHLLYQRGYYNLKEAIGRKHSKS
Experiment [5] can be described thus: P. aeruginosa biofilm formation inhibitors, primary screen, strain PAO1, LB-PBS medium, absorbance 600 nm (AID 1176). Also: test concentration not given here. To be noted: P. aeruginosa PAO1 growth/biofilm, A600, 12 h; higher = more signal.
Experiment [6] is described as follows: S. cerevisiae RM11-1a growth modifiers, primary screen, strain RM11-1a, OD600, basal, 24 h (AID 1177).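 Also: cultures grown under basal conditions with no added stressor; test concentration not given here.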 To be noted: OD600, 24 h, higher = more signal, called active from +8 up or from −8 down.
Experiment [7] can be described thus: E. coli acrAB mutant growth effects, primary screen, E. coli filamentation inducers, strain DRC39, OD650, 24 h (AID 1178).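 Also: growth measured as culture turbidity by optical density at 650 nm; test concentration not given here.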 The conditions noted are these: higher = more signal, called active from +8 up or from −8 down.
The nature of experiment [8]: E. coli acrAB mutant growth effects, primary screen, E. coli filamentation inducers, strain DRC39, OD650, 48 h (AID 1179).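 Also: screen aims at cell division blockers that make cells filament.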 To be noted: E. coli DRC39 delta-acrAB growth, higher = more signal, called active from +8 up or from −8 down.
Experiment [9] is described as follows: RPMI8226 myeloma cell viability, profiling panel, resazurin fluorescence, basal, 24 h, PK04 Diversity Set (AID 1180).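 Also: RPMI8826 multiple myeloma cell line at 5000 cells per well; test concentration not given here.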 To be noted: higher = more signal.
Experiment [10] concerns the target E3 ubiquitin-protein ligase XIAP (Homo sapiens) (UniProt P98170). Briefly: XIAP binders, primary screen, biophysical, small-molecule microarray, fluorescence 635 nm (AID 1181).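 Also: score merges 667 nm emission and signal to noise over triplicate slides.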 The conditions noted are these: small-molecule microarray binding, higher = more signal.

E3 ubiquitin-protein ligase XIAP (Homo sapiens), sequence (P98170 whole entry, looked up): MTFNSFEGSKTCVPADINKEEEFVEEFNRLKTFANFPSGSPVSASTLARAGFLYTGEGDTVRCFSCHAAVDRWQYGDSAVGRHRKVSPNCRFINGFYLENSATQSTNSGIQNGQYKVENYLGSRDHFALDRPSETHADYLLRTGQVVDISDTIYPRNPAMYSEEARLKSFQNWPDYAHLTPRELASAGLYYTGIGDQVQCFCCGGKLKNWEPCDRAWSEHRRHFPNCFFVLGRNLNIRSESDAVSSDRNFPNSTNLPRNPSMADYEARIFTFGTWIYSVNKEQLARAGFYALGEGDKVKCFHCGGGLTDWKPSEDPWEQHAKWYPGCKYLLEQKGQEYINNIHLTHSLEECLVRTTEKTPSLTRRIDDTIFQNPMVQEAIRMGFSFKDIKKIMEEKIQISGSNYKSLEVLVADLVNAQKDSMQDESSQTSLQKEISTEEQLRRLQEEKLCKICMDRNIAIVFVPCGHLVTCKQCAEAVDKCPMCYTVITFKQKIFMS

Consider `COCCOC(=O)N1C(=O)[C@@]2(c3cc(C#CCCO)ccc31)[C@H](C(=O)NC[C@H](O)c1ccccc1)[C@H]1C(=O)O[C@H](c3ccccc3)[C@H](c3ccccc3)N1[C@@H]2c1ccc(O)cc1`, for which the z-score in experiment [1] was 0.816; in experiment [2] it was 0.562 (inactive); in experiment [3] it was 0.858 (inactive); in [5] it was 0.29 (inactive); in experiment [6], 1.36 (inactive); in experiment [7] it was 1.01 (inactive). The z-score in [8] was 0.887 (inactive); in experiment [9] it was 1.04. In addition, the values for the composite z-score in experiment [4] and in experiment [10] were 1.34 (inactive) and -0.0126, respectively.
For `COC(=O)[C@@]1(Cc2ccc(F)cc2)[C@H]2c3cc(C(=O)N(C)C)n(CCc4ccccn4)c3C[C@H]2CN1C(=O)c1ccccc1`, the z-score in experiment [1] is 0.244; in experiment [2] it was 0.676 (inactive); in experiment [3], -0.309 (inactive); in experiment [5] it was 0.0944 (inactive); in experiment [6] it was -0.182 (inactive); in experiment [7], 0.2 (inactive). For the same compound, the z-score is -1.02 (inactive) in [8] and 0.357 in [9]. In addition, the composite z-score in experiment [4] was -0.804 (inactive); in experiment [10], 0.254.
Take `CC(C)CNC(=O)[C@@]1(c2ccc([N+](=O)[O-])cc2)CC(=O)N(CC23CC4CC(CC(C4)C2)C3)[C@@H]1c1ccc(CO)cc1I`: the z-score in experiment [1] was -2.55; in experiment [2], 0.431 (inactive); in [3], -2.77 (inactive); in experiment [5] it was 1.9 (inactive); in experiment [6] it was 1.69 (inactive); in experiment [7], -0.507 (inactive). Moreover, the z-score in experiment [8] is -0.91 (inactive); in experiment [9] it was -3.94. Further, the composite z-score was 0.989 (inactive) in experiment [4] and -0.144 in experiment [10].
On to `CCCC[C@@H]1C[C@H]1[C@@H](NC(=O)c1ccc(-c2ccccc2)cc1)c1ccc(-c2ccccc2)cc1`, for which the z-score in [1] is 0.543; in experiment [2] it was -0.498 (inactive); in experiment [3], -0.271 (inactive); in experiment [5], 0.315 (inactive); in experiment [6] it was 0.0066 (inactive); in [7] it was -0.836 (inactive). The z-score in [8] was -1.19 (inactive); in experiment [9] it was -0.0454. The composite z-score in [4] was -1.12 (inactive); in experiment [10] it was 0.359.
As to `CCCCC=C[C@@H](NC(=O)c1cccs1)c1ccccc1`, the z-score in [1] was 0.327; in experiment [2] it was 0.822 (inactive); in [3], -0.321 (inactive); in experiment [5], 0.191 (inactive); in [6], 1 (inactive); in experiment [7] it was 0.659 (inactive). Further, the figures for the z-score in experiment [8] and in experiment [9] were 0.955 (inactive) and -1.95, respectively. Besides, the composite z-score in [4] is 0.0375 (inactive); in experiment [10], -0.0426.
Turning to `NC(=O)NCC#Cc1ccc2c(c1)[C@]1(C(=O)N2)[C@H](C(=O)NC[C@H](O)c2ccccc2)[C@H]2C(=O)O[C@H](c3ccccc3)[C@H](c3ccccc3)N2[C@@H]1c1ccc(O)cc1`, the z-score in experiment [1] is -0.0042; in experiment [2], 1.56 (inactive); in [3], -0.027 (inactive); in [5], 1.32 (inactive); in experiment [6], 2.12 (inactive); in [7], 0.346 (inactive). Further, the z-score in experiment [8] was 0.0233 (inactive); in experiment [9] it was -0.518. The composite z-score is 0.389 (inactive) in [4] and 0.15 in experiment [10].
With `Cc1ccc(F)cc1S(=O)(=O)N[C@@H]1CCN(Cc2ccc(-c3ccccc3)cc2)C1`, the z-score was -0.603 in experiment [1]; -19.1 (active) in experiment [2]; -3.27 (inactive) in experiment [3]; 0.425 (inactive) in experiment [5]; -22.4 (active) in [6]; -20.5 (active) in experiment [7]. For the same compound, the z-score in experiment [8] is -20 (active); in [9], -2.16. Besides, the composite z-score was -0.427 (inactive) in [4] and 0.0368 in experiment [10].
For `[N-]=[N+]=NCc1ccccc1C[C@@]1(C(=O)NCC(O)CO)N=C(c2ccc(OCCCO)cc2)O[C@@H]1c1ccccc1CN=[N+]=[N-]` (stereo not given in full), the z-score in experiment [1] was 0.376; in experiment [2] it was -0.247 (inactive); in [3], -1.3 (inactive); in experiment [5] it was 2.33 (inactive); in experiment [6] it was 0.0651 (inactive); in experiment [7] it was 0.322 (inactive). For the same compound, the z-score in [8] is -0.0665 (inactive); in experiment [9] it was -1.03. In addition, the composite z-score was 0.34 (inactive) in [4] and -0.377 in [10].
For the compound `COc1ccccc1CN1C(=O)c2ccccc2[C@@H](C(=O)NCCN2CCOCC2)[C@@H]1c1ccc(CO)cc1`, the z-score in [1] was 0.505; in experiment [2] it was -0.248 (inactive); in experiment [3], -0.0527 (inactive); in [5], 1.56 (inactive); in experiment [6] it was -0.0436 (inactive); in experiment [7], 0.187 (inactive). In addition, the z-score is -0.0251 (inactive) in experiment [8] and 0.154 in experiment [9]. In addition, the composite z-score in [4] was 0.249 (inactive); in [10], 0.101.
Regarding `COCCOC(=O)N1C(=O)[C@@]2(c3cc(C#CCCO)ccc31)[C@H](c1ccccc1OCCO)N1[C@H](c3ccccc3)[C@H](c3ccccc3)OC(=O)[C@H]1[C@@H]2C(=O)N1CCN(c2ncccn2)CC1`, the z-score in experiment [1] is -0.0071; in experiment [2] it was 1.42 (inactive); in experiment [3] it was -0.285 (inactive); in experiment [5] it was 1.6 (inactive); in experiment [6] it was 2.18 (inactive); in experiment [7], -0.0933 (inactive). For the same compound, the z-score in [8] is -0.27 (inactive); in experiment [9], -0.803. Further, the composite z-score in [4] was -0.465 (inactive); in experiment [10], -0.0304.
With `COCCOC(=O)N1C(=O)[C@@]2(c3cc(C#CCC(C(=O)OC)C(=O)OC)ccc31)[C@H](C(=O)N1CCN(c3ncccn3)CC1)[C@H]1C(=O)O[C@H](c3ccccc3)[C@H](c3ccccc3)N1[C@@H]2c1ccc(OCCO)cc1`, the z-score is 1.36 in [1]; 0.539 (inactive) in experiment [2]; 0.724 (inactive) in experiment [3]; 3.48 (inactive) in experiment [5]; 1.84 (inactive) in experiment [6]; 0.272 (inactive) in [7]. Further, the z-score in experiment [8] was 0.106 (inactive); in experiment [9], 1.32. Moreover, the values for the composite z-score in experiment [4] and in [10] were -0.432 (inactive) and 0.0838, respectively.
In the case of `CCCCCN1CC=CC23O[C@@H]4C=CCOC(=O)[C@@H]4[C@H]2C(=O)N(CCCO)[C@@H]3C1=O` (stereo not given in full), the z-score in experiment [1] was 0.22; in experiment [2], -0.988 (inactive); in [3], 0.806 (inactive); in experiment [5], 0.0837 (inactive); in experiment [6] it was -0.0379 (inactive); in experiment [7], -0.625 (inactive). Also, the z-score in [8] was 0.244 (inactive); in experiment [9], 0.217. Further, the composite z-score in [4] was -1.67 (inactive); in experiment [10] it was -0.0988.
Regarding `COc1ccc(C(=O)Nc2cccc(CN3C(=O)[C@]4(O[C@H](CC(=O)N5CCC[C@H]5CO)[C@@H]([Si](C)(C)c5ccc(OC)cc5)[C@@H]4C)c4ccccc43)c2)cc1`, the z-score in experiment [1] is -1.72; in experiment [2] it was -0.268 (inactive); in [3], -2.7 (inactive); in [5], 0.0943 (inactive); in experiment [6], 0.312 (inactive); in [7], 0.951 (inactive). Also, the z-score was 0.441 (inactive) in experiment [8] and -4.84 in experiment [9]. Also, the composite z-score was -2.54 (inactive) in experiment [4] and -0.0998 in experiment [10].
